Sampled rows, rich in hits. Any-hit rate of the full collection: about 5%.
SENP8 block-1 – SENP8 protease inhibition; hit rate 1.2% among 330,000; inhibition, % at 10 µM; purified SENP8, Z-RLRGG-aminoluciferin cleavage, luminescence; Q96LD8; in the data active = inhibition above about 50%
AHR act – activators of human aryl hydrocarbon receptor; AHR-responsive luciferase reporter cells, luminescence; hit rate 2.5% among 320,000; P35869; activation, % at 5 µM; AID 2796; in the data active = activation above about 47%;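 also: 0% = vehicle wells and 100% = reference agonist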
SENP7 block – blocks the human protease SENP7 | recombinant SENP7, Z-RLRGG-aminoluciferin luminescence, 40 min | AID 434973 | inhibition, % at 5 µM | Q9BQF6 | hit rate 1.5% among 330,000;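 active = inhibition above about 50% at the single test dose, limit read from the data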;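 also: plate controls were DMSO with enzyme for no effect and no enzyme buffer wells for full effect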
EBI2 antag – antagonists of human EBI2 receptor; inhibition, % at 5 µM; hit rate 0.81% among 360,000; AID 651636; P32249; EBI2 beta-arrestin recruitment, luminescence, 7a,25-OHC stimulated; in the data active = inhibition above about 38%;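 also: enzyme fragment complementation signal reports receptor beta-arrestin coupling in cells; 0% = agonist plus DMSO wells and 100% = wells without agonist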
SENP8 block-2 – SENP8 (human) protease inhibition; inhibition, % at 20 µM; hit rate 0.64% among 360,000; recombinant SENP8, Nedd8 substrate fluorescence; AID 602440; in the data active = inhibition mostly above about 40%, no sharp cut-off; inactive = mostly below about 27%
SENP6 inh – blocks the human protease SENP6; Recombinant SENP6 catalytic domain, aminoluciferin luminescence; hit rate 1.8% among 330,000; inhibition, % at 10 µM;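 active = inhibition above about 50% at the single tested dose, limit read from the data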;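 also: plate controls were DMSO wells with enzyme for no effect and DMSO wells lacking enzyme for full effect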
Target sequence (Q9GZR1 628-1112 limits assumed): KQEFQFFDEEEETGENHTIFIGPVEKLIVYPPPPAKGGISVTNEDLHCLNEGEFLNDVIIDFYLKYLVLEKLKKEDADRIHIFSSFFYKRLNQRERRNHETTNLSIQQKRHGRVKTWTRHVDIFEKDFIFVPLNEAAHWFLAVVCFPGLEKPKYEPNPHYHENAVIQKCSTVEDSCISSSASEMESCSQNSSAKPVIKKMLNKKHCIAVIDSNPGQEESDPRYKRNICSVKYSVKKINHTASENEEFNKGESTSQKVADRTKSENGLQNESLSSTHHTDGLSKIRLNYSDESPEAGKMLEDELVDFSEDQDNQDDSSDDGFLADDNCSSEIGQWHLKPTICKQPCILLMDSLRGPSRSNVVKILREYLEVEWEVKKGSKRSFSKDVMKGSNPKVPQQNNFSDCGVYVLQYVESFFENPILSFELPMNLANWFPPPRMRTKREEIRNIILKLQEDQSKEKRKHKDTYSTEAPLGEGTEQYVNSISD
Numbers without * were called inactive; / = no result given.

SMILES	SENP8 block-1	AHR act	SENP7 block	EBI2 antag	SENP8 block-2	SENP6 inh
O=C(O)c1ccc(COc2ccc3c(c2)CCC3)cc1	84*	-3	51*	-2	10	95*
CCOC(=O)CN1C(=O)SC(CC(=O)Nc2nccs2)C1=O (stereo unspecified)	0	-2	1	3	35	-4
CCC(=O)Nc1nonc1-c1nc2ccccc2n1Cc1ccccc1	7	2	4	5	-291	-11
Cn1nc(C(=O)Nc2ccc(Cl)cc2)cc1C(=O)Nc1ccc(Cl)cc1	5	72*	0	2	-44	5
N#Cc1ccccc1NC(=O)c1ccccc1OCC(=O)Nc1ccc2c(c1)oc1ccccc12	-2	10	-1	10	7	-7
Cc1ccc(CNC(=O)C2CCC(=O)N(CCc3ccc(Cl)cc3)C2)cc1 (stereo unspecified)	-7	6	10	49*	11	-11
Cc1c(C(=O)O)cccc1-c1ccc(/C=N/Nc2ccc(Br)cc2)o1	1	134*	4	7	-392	13
CCOc1cc(N2CCOCC2)c(OCC)cc1NC(C)C(=O)N1CCN(CC)CC1 (stereo unspecified)	/	/	/	-24	58*	/
CC(C)c1cc(C(=O)OCC(=O)NC2CC2)c(O)c(C(C)C)c1	/	/	/	-5	-49	/
Cc1cnc(C(=O)OCC(=O)Nc2cc(-c3cc(C)c(C)cc3C)nn2-c2ccccc2)cn1	-2	60*	-1	-10	-6	-3
CC(=O)c1ccc(O)c(CSC2=NCCS2)c1	6	1	8	2	5	9
COc1ccccc1/C=C1\SC(=O)N(CCC(=O)N2CCCCC2CCO)C1=O (stereo unspecified)	-9	5	-5	-1	-33	2
Cc1c(/C=N/NC(=O)c2ccc(O)cc2)c2ccccn2c1C(=O)c1ccc(F)cc1	-1	4	7	21	-281	-2
Cc1cnn(-c2cc(N/N=C/c3ccccc3F)ncn2)c1	-1	4	-2	-4	12	-10
Cc1cc(C)nc(SCc2csc(-c3ccccc3)n2)n1	30	-2	38	7	11	60*
N#CC/C(N)=N/Nc1nc2ccccc2nc1Cc1ccccc1	-3	11	6	2	-135	9
CCOC(=O)Cc1c(C)nc2c(-c3ccccc3)cnn2c1C	-1	54*	4	6	-66	-8
Clc1ccc(/C=N/Nc2ncnc3nc[nH]c23)cc1	12	66*	15	9	10	-14
COc1cc(C(=O)NCC2CCCO2)ccc1OCc1ccccc1Cl (stereo unspecified)	-16	-1	-5	2	-6	-12
CCOC(=O)c1sc(NC(=O)Nc2cccc(Cl)c2)cc1C	3	6	14	15	-85	-4
O=C(O)c1ccc(N=Nc2c(O)[nH]c3cc(Cl)ccc23)cc1	95*	30	97*	-7	37	97*
Cc1cccc(-c2nc(Nc3cccc(O)c3)c3ccccc3n2)c1	-18	68*	-7	-29	-233	-29
Cc1cccc(OCc2nnc(SCC(=O)c3c(N)n(C4CC4)c(=O)[nH]c3=O)o2)c1	3	/	-1	5	24	6
Nc1ccc(CCc2nc3ccccc3o2)cc1	15	5	3	2	-8	20
CCC(=O)Nc1c(C(=O)Nc2cccc(OC)c2)oc2ccccc12	2	63*	12	-13	-39	-4
SMILES	SENP8 block-1	AHR act	SENP7 block	EBI2 antag	SENP8 block-2	SENP6 inh
COc1ccc2cc(C#N)c(SCC(=O)N3CC(=O)Nc4ccccc43)nc2c1	-4	5	4	74*	-246	-12
CC(=O)Oc1ccc2c(=O)c(-c3ccccc3)coc2c1	22	3	59*	-3	-193	21
O=C(NCCN1CCC(n2c(=O)[nH]c3ccccc32)CC1)c1ccc(F)c(F)c1	/	/	/	-10	25	/
CNC(=S)NNC(=O)c1oc2nc(-c3ccccc3)cc(C)c2c1N	10	56*	12	12	-430	20
Cc1ccc(Cn2nc(C)c(/C=N/NC(=O)c3cccnc3)c2C)cc1	-13	32	-4	-1	7	-18
COc1ccc2oc(=O)c(-c3csc(Nc4ccc(O)cc4)n3)cc2c1	-2	-7	0	31	-9	3
O=C(CC1SC(=O)N(Cc2cccc3ccccc23)C1=O)Nc1nccs1 (stereo unspecified)	-2	71*	8	11	21	-6
CCCC(=O)N1CCC1(C)C(=O)Nc1ccc(C)c(C)c1 (stereo unspecified)	/	/	/	-5	12	/
Cc1[nH]c2ccccc2c1/C=N/NC(N)=S	4	5	0	-7	10	5
O=C1NC[C@@H](CCCCN2C[C@H](Cc3ccc(O)cc3)N(CCC3CCCCC3)C(=O)C2=O)N(CCc2ccc(O)cc2)C1=O	/	/	/	4	17	/
O=C(NCc1ccccn1)c1ccc(OC2CCN(Cc3ccc(F)cc3F)CC2)cc1	-3	0	6	1	9	2
O=C1C2C(C(=O)N1/N=C/c1cc(Br)cc([N+](=O)[O-])c1O)C1C=CC2C12CC2 (stereo unspecified)	1	-1	-5	1	41*	-8
Cc1[nH]c2ccccc2c1N=Nc1ccccc1F	3	51*	2	15	4	-13
CC(OC(=O)C1=COCCO1)C(=O)NC1CCCC(C)C1C (stereo unspecified)	/	/	/	-1	18	/
CCc1ccc(NC(=O)C2CCC(CNC(=O)[C@@H]3Cc4ccccc4CN3)CC2)cc1 (stereo partly specified)	8	0	0	1	9	0
CC1CN(C(=O)/C=C/c2ccc3c(c2)OCO3)CC(C)O1 (stereo unspecified)	-12	60*	-8	10	-172	-18
O=C(CSc1nc2[nH]ncc2c(=O)[nH]1)NCCc1ccccc1	3	78*	-1	-17	9	-8
C[C@@H]1CCCCO[C@H](CN(C)Cc2ccc(C(F)(F)F)cc2)[C@@H](C)CN([C@H](C)CO)C(=O)c2cc(NS(=O)(=O)c3cn(C)cn3)ccc2O1	/	/	/	-13	-12	/
COCCNc1nc2nonc2nc1N(C)Cc1cccc2cnccc12	7	3	0	-2	6	-13
Cn1cccc1Cc1nnc(SCC(=O)NCCc2ccccc2)n1C	-1	-1	-3	-6	12	-5
Cc1ccccc1C(=O)NCCN1CCOCC1	-11	3	-15	1	1	-20
Cc1cccc(NC(=O)c2cc([N+](=O)[O-])ccc2Cl)c1O	/	48*	/	-12	14	/
CCOc1ccc(N2CC(C(=O)Nc3cc(C)on3)CC2=O)cc1 (stereo unspecified)	5	76*	2	-4	37	-11
CCn1cnc2c(NCCc3cccnc3)nc(C#N)nc21	-7	71*	-3	2	-21	0
Cc1c(/C=N/NC(=O)c2cccnc2)c2ccccn2c1C(=O)c1ccc(F)cc1	-6	73*	2	/	/	0
COc1ccc(NS(=O)(=O)c2cc([N+](=O)[O-])ccc2N/N=C\c2c(C)[nH]c3ccccc23)cc1	16	13	4	20	47*	-1
CN1CCN(CC#Cc2ccccc2)CC1CCO (stereo unspecified)	-10	2	-2	-3	13	-8
O=C(Nc1cccc(NC(=O)c2nccc3ccccc23)c1)c1ccco1	-7	102*	-12	-1	6	-4

Screens deposited in PubChem by several laboratories.
